What all share (test): DAPPL (digital affinity profiling via proximity ligation, sequencing); 10 mM Tris-HCl pH 7.5, 50 mM NaCl, 1 mM DTT, 4% glycerol, room temperature, 30 min; GST-TFs on glutathione beads, 16-mer random dsDNA library, 0.1% formaldehyde crosslink after washing; high values mean tight binding
The target of assay [1] is T1, FLI1 (Homo sapiens, UniProt Q01543 1-452).
T1 sequence: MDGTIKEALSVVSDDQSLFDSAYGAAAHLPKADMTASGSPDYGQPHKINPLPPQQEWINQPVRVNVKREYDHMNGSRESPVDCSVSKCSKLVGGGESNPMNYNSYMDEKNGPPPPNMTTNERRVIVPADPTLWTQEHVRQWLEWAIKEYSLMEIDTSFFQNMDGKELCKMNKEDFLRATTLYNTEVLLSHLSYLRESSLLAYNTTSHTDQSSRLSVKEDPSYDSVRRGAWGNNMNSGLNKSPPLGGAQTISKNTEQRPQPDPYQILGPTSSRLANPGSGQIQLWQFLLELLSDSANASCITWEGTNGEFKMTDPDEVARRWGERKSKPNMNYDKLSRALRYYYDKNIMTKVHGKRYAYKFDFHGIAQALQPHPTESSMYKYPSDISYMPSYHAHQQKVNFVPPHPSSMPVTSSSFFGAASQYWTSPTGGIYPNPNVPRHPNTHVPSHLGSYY
Conditions: protein: recombinant; tags: N-terminal GST; dsDNA, one strand shown. Put shortly:
(§1)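 Beads coated with glutathione captured GST-fused human transcription factors that had been expressed in yeast, and the factors were then given DNA barcodes and pooled with a tag-only sample. The pools were incubated with 200 nmole of a random double-stranded 16-mer DNA library in Tris/NaCl/DTT/glycerol buffer for 30 min at room temperature, washed, crosslinked with 0.1% formaldehyde and proximity-ligated with BsaI/T4 ligase at 37 °C for 1 h. PCR amplification and Illumina NextSeq500 sequencing came last. Binding signal is each hexamer's read frequency for a factor divided by its frequency for the tag-only sample.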

Assay [2] addresses T2, GABPA (Homo sapiens, UniProt Q06546 1-454).
T2 sequence: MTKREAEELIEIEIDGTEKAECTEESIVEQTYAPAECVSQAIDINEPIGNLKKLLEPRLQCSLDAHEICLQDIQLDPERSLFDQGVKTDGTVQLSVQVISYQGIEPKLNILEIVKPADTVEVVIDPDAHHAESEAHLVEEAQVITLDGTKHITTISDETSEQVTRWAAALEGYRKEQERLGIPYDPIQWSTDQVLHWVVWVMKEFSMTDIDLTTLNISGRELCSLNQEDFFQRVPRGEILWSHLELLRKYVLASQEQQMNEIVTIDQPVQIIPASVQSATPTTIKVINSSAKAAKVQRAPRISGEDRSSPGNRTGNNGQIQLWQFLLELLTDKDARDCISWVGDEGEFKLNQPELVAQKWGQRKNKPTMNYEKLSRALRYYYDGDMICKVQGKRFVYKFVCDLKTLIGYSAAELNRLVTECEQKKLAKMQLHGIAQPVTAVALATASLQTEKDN
The note with it: protein: recombinant; tags: N-terminal GST; dsDNA, one strand shown. Put shortly: as §1

The target in assay [3] is T3, ERG (Homo sapiens, UniProt P11308 1-479).
T3 sequence: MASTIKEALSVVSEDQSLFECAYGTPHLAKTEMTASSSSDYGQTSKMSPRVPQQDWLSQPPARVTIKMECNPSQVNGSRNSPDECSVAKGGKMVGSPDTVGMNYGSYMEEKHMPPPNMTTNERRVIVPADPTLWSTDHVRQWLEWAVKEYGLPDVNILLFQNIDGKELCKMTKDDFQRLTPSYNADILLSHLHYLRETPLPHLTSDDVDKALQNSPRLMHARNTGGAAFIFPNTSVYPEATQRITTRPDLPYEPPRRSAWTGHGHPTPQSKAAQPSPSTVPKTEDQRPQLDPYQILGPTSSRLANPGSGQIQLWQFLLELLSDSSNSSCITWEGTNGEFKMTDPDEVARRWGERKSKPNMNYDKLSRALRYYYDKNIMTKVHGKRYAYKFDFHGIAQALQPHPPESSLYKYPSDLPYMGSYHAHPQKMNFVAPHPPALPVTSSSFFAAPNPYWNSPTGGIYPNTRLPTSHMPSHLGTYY
Conditions: protein: recombinant; tags: N-terminal GST; dsDNA, one strand shown. In outline:
as §1

The target of assay [4] is ELF1 (Homo sapiens, UniProt P32519 1-619). The note with it: protein: recombinant; tags: N-terminal GST; dsDNA, one strand shown. Put shortly:
as §1

Assay [5] has as its target SPI1 (Homo sapiens, UniProt P17947 1-270). The note with it: protein: recombinant; tags: N-terminal GST; dsDNA, one strand shown. Put shortly: as §1
Assay [6] concerns the target SPIB (Homo sapiens, UniProt Q01892 1-262). The note with it: protein: recombinant; tags: N-terminal GST; dsDNA, one strand shown. Put shortly:
as §1

Assay [7] concerns the target T4, ELK3 (Homo sapiens, UniProt P41970 1-407).
T4 sequence: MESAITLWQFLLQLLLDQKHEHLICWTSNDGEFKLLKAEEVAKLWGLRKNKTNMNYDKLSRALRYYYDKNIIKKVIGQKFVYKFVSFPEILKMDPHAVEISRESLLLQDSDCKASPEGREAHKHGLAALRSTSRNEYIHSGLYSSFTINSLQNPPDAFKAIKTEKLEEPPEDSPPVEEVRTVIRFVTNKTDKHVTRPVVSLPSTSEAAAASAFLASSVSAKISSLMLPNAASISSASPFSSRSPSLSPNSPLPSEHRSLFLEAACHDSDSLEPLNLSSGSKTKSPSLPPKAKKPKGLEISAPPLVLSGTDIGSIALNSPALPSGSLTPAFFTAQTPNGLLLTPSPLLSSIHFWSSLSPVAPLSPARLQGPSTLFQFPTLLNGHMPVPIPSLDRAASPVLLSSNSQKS
Conditions: protein: recombinant; tags: N-terminal GST; dsDNA, one strand shown. In outline:
as §1

For assay [8], the target named is T5, FEV (Homo sapiens, UniProt Q99581 1-238).
T5 sequence: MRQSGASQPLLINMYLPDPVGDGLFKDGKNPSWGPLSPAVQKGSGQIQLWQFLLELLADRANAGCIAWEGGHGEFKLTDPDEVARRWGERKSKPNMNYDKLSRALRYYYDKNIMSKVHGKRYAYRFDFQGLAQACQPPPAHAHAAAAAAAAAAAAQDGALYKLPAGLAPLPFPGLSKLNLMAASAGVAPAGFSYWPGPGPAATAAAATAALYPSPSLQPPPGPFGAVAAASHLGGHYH
Conditions: protein: recombinant; tags: N-terminal GST; dsDNA, one strand shown. Put shortly:
as §1

Assay [9] deals with ETV5 (Homo sapiens, UniProt P41161 1-510). Conditions: protein: recombinant; tags: N-terminal GST; dsDNA, one strand shown. Put shortly:
as §1

Assay [10] has as its target HSF1 (Homo sapiens, UniProt Q00613 1-529). The note with it: protein: recombinant; tags: N-terminal GST; chain copies: 3; dsDNA, one strand shown. In outline:
as §1

In assay [11] the target is T6, SPIC (Homo sapiens, UniProt Q8N5J4 1-248).
T6 sequence: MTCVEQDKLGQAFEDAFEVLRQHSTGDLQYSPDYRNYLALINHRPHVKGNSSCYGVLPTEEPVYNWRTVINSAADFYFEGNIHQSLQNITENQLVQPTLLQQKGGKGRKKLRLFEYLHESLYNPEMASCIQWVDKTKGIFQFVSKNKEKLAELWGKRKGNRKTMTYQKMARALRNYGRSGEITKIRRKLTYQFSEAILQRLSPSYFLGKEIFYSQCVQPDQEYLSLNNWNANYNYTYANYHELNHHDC
The note with it: protein: recombinant; tags: N-terminal GST; dsDNA, one strand shown. In outline:
as §1

The target of assay [12] is ELF4 (Homo sapiens, UniProt Q99607 1-663). The note with it: protein: recombinant; tags: N-terminal GST; dsDNA, one strand shown. Put shortly: as §1
Assay [13] addresses T7, ELK4 (Homo sapiens, UniProt P28324-2 1-405).
T7 sequence: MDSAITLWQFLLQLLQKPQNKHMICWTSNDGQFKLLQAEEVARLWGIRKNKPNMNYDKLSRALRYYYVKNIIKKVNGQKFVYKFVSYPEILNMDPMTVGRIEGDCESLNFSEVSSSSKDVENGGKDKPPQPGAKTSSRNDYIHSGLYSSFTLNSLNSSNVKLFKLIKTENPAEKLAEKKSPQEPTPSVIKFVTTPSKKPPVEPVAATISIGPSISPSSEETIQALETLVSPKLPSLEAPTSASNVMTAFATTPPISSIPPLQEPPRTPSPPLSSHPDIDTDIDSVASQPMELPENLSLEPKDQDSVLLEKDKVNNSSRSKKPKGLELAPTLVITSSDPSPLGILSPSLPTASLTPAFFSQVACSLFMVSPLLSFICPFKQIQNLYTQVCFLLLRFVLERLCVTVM
The note with it: protein: recombinant; tags: N-terminal GST; dsDNA, one strand shown. Put shortly: as §1

Assay [14] deals with T8, ETV2 (Homo sapiens, UniProt O00321 1-342).
T8 sequence: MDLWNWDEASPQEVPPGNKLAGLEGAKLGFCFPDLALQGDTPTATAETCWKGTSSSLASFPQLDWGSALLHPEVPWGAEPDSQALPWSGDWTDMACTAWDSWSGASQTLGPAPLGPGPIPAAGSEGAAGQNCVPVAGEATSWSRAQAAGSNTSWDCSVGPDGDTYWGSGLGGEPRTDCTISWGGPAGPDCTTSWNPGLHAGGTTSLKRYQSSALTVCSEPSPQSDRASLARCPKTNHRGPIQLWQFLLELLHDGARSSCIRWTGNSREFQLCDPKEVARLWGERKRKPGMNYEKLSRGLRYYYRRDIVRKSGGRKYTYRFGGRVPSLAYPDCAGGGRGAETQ
Conditions: protein: recombinant; tags: N-terminal GST; dsDNA, one strand shown. Put shortly: as §1

Assay [15] addresses T9, ELF3 (Homo sapiens, UniProt P78545 1-371).
T9 sequence: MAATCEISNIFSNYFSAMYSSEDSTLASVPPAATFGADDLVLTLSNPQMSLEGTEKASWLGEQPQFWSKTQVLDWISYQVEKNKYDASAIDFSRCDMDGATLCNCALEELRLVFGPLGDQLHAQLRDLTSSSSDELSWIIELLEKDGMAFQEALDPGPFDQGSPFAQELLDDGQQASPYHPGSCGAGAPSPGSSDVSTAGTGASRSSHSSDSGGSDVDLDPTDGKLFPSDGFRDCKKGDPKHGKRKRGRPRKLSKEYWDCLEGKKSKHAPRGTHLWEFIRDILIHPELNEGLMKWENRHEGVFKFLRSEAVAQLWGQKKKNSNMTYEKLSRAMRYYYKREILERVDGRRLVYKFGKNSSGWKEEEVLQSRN
The note with it: protein: recombinant; tags: N-terminal GST; dsDNA, one strand shown. Put shortly:
as §1

Assay [16] addresses CRX (Homo sapiens, UniProt O43186 1-299). The note with it: protein: recombinant; tags: N-terminal GST; dsDNA, one strand shown. In outline: as §1
For assay [17], the target named is T10, ELK1 (Homo sapiens, UniProt P19419 1-428).
T10 sequence: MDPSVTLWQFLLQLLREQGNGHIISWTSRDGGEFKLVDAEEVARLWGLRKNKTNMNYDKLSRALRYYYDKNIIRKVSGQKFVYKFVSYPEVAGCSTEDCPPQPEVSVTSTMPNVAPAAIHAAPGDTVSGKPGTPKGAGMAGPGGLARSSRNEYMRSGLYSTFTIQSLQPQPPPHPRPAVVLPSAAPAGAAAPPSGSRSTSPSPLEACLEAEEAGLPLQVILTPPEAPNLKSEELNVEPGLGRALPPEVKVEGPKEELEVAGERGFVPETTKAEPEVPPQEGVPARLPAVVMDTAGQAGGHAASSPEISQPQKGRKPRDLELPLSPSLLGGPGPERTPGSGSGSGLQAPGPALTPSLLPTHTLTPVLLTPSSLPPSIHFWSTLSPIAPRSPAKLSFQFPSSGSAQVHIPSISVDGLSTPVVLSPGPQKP
The note with it: protein: recombinant; tags: N-terminal GST; dsDNA, one strand shown. Put shortly:
as §1

Assay [18] has as its target ETV1 (Homo sapiens, UniProt P50549 1-477). Conditions: protein: recombinant; tags: N-terminal GST; dsDNA, one strand shown. In outline: as §1

Chain of ELF4 (Q99607 whole entry): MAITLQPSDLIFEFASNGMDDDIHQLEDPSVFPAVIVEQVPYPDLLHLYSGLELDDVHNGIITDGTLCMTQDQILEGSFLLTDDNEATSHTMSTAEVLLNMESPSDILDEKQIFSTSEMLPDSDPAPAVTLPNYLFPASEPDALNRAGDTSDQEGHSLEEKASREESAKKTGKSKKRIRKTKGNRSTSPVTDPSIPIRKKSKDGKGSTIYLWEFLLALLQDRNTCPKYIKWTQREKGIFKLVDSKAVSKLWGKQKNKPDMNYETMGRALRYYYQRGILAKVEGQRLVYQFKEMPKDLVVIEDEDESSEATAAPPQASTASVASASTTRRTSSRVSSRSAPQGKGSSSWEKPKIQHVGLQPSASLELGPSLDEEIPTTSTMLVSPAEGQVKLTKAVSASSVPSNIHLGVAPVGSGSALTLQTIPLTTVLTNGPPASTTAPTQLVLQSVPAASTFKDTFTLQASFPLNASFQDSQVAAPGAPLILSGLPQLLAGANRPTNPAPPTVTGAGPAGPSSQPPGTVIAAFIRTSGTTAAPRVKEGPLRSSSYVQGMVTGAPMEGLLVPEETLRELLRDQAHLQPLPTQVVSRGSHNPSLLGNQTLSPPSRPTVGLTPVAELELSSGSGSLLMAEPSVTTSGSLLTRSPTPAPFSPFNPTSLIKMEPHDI
Chain of ELF1 (P32519 whole entry): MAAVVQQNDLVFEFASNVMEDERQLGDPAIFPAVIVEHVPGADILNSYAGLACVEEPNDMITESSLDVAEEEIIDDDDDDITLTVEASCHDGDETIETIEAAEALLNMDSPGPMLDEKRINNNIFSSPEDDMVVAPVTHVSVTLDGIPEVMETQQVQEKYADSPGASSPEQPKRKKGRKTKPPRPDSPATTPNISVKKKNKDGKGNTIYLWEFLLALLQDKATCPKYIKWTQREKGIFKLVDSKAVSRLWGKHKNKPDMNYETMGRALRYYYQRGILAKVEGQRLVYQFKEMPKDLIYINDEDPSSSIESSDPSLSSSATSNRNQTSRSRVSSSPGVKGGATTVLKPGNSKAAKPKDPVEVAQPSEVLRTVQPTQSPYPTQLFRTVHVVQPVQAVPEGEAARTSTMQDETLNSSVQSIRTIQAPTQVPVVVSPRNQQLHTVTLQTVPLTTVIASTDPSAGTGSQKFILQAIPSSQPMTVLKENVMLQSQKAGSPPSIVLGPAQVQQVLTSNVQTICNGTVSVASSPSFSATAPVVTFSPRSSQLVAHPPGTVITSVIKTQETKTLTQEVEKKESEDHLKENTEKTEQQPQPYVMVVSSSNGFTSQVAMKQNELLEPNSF
Chain of ETV5 (P41161 whole entry): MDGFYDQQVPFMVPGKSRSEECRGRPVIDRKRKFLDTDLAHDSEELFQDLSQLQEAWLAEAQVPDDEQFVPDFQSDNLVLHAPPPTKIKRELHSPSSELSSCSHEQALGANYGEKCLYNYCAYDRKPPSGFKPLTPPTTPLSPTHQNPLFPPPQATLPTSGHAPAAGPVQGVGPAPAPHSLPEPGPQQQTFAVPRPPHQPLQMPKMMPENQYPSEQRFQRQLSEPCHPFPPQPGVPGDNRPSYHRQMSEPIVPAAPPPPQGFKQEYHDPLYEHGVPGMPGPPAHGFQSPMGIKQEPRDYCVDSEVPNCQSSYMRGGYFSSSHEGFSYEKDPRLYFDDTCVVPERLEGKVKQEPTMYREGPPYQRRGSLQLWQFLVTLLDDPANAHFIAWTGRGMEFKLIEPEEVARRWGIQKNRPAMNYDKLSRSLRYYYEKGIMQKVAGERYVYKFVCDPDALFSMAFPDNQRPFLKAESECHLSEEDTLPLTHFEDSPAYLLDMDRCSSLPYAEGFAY
Chain of CRX (O43186 whole entry): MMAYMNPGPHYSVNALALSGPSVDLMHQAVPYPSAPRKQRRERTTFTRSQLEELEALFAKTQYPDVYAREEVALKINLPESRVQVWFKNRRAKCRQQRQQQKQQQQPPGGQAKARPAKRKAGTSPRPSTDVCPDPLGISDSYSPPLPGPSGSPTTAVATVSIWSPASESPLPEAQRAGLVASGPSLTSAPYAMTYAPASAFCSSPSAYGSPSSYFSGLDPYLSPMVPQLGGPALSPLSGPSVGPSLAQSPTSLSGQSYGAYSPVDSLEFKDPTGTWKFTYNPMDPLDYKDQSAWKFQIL
Chain of HSF1 (Q00613 whole entry): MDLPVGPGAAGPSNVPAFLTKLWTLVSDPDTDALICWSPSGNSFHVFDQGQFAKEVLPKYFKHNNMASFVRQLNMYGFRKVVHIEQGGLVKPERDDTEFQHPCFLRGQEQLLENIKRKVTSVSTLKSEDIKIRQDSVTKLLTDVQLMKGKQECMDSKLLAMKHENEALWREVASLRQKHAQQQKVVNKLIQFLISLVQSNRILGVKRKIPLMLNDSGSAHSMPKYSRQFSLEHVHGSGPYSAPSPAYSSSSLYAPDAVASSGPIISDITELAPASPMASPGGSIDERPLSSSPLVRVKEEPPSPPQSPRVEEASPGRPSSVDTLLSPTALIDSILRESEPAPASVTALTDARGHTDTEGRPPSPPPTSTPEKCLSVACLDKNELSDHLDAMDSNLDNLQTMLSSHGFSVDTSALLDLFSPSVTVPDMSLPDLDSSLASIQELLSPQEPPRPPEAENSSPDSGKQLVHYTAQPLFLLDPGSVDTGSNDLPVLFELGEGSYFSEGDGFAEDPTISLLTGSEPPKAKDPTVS
Chain of SPIB (Q01892 whole entry): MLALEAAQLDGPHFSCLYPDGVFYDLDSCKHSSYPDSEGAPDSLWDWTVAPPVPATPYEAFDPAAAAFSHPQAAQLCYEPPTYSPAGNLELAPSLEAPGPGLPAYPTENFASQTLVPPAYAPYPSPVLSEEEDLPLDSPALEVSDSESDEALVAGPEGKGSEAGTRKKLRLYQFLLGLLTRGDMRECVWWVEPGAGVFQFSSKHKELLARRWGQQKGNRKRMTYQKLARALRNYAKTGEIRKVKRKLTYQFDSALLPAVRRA
Chain of ETV1 (P50549 whole entry): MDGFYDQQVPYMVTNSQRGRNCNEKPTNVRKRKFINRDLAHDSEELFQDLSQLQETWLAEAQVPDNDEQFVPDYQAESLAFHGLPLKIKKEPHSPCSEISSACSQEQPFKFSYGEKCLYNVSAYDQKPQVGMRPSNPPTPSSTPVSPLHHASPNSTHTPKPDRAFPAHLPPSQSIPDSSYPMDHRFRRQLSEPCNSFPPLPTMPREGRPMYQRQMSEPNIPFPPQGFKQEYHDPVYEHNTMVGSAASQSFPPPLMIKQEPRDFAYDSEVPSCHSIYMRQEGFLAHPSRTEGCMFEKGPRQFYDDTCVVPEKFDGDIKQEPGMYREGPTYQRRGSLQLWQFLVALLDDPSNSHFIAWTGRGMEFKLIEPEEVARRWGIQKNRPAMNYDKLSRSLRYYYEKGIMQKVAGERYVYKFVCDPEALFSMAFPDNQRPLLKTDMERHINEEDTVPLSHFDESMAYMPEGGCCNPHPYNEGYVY

For the sequence TACTGG, the binding signal in assay [1] is 1.08 fold enrichment (6-mer frequency, TF over GST control); in assay [2] it was 1.19 fold enrichment (6-mer frequency, TF over GST control); in assay [3], 1.13 fold enrichment (6-mer frequency, TF over GST control); in assay [4], 1.13 fold enrichment (6-mer frequency, TF over GST control); in assay [5] it was 1.08 fold enrichment (6-mer frequency, TF over GST control); in [6], 1.05 fold enrichment (6-mer frequency, TF over GST control). For the same sequence, the binding signal in [7] was 1.07 fold enrichment (6-mer frequency, TF over GST control); in [8], 1.01 fold enrichment (6-mer frequency, TF over GST control); in [9], 1.1 fold enrichment (6-mer frequency, TF over GST control); in assay [10] it was 1.49 fold enrichment (6-mer frequency, TF over GST control); in assay [11], 1.22 fold enrichment (6-mer frequency, TF over GST control); in assay [12] it was 1.19 fold enrichment (6-mer frequency, TF over GST control). Also, the binding signal in assay [13] is 1.15 fold enrichment (6-mer frequency, TF over GST control); in [14] it was 1.3 fold enrichment (6-mer frequency, TF over GST control); in [15], 1.17 fold enrichment (6-mer frequency, TF over GST control); in assay [16], 1.35 fold enrichment (6-mer frequency, TF over GST control).
For the sequence TGGTTA, the binding signal in assay [1] is 1.17 fold enrichment (6-mer frequency, TF over GST control); in assay [17], 1.08 fold enrichment (6-mer frequency, TF over GST control); in assay [2], 1.09 fold enrichment (6-mer frequency, TF over GST control); in assay [3] it was 1.13 fold enrichment (6-mer frequency, TF over GST control); in assay [4], 1.1 fold enrichment (6-mer frequency, TF over GST control); in assay [5], 1.15 fold enrichment (6-mer frequency, TF over GST control). Further, the binding signal in assay [6] was 1.12 fold enrichment (6-mer frequency, TF over GST control); in assay [7], 1.13 fold enrichment (6-mer frequency, TF over GST control); in assay [8], 1.05 fold enrichment (6-mer frequency, TF over GST control); in assay [9], 1.03 fold enrichment (6-mer frequency, TF over GST control); in assay [10], 1.03 fold enrichment (6-mer frequency, TF over GST control); in assay [11], 1.25 fold enrichment (6-mer frequency, TF over GST control). For the same sequence, the binding signal in [12] is 1.02 fold enrichment (6-mer frequency, TF over GST control); in assay [13], 1.06 fold enrichment (6-mer frequency, TF over GST control); in assay [15], 1.16 fold enrichment (6-mer frequency, TF over GST control); in [16] it was 1.15 fold enrichment (6-mer frequency, TF over GST control); in assay [18] it was 1.01 fold enrichment (6-mer frequency, TF over GST control).
